Laboratory results from PubChem BioAssay.
Values without a mark were called inactive. Calls of active or inactive are those of the source.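 How the source made its calls: active means compounds that lower survival of DLD-1 colon cancer cells in the luminescence readout, no cutoff given; inactive means the rest.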

Assay: decreased DLD-1 cellular survival, CellTiter-Glo luminescent readout, NPC compound collection, primary HTS (AID 1117346)
Conditions: DLD-1 viability, CellTiter-Glo luminescence; at 20 µM (top of the series)
`NS(=O)(=O)c1cc(-c2nn[nH]n2)c(NCc2cccs2)cc1Cl` showed a viability decrease (inhibition) of -10.7%.
For `CCCCNC(=O)NS(=O)(=O)c1ccc(N)cc1`, the viability decrease (inhibition) was 8.7%.
With `CCCC(CCC)C(N)=O` the viability decrease (inhibition) was 22.3%.
Molecule `COc1ccc(CC2c3cc(OC)c(OC)cc3CCN2CCC(=O)OCCCCCOC(=O)CCN2CCc3cc(OC)c(OC)cc3C2Cc2ccc(OC)c(OC)c2)cc1OC` (centres undefined) has a viability decrease (inhibition) of -10.6%.
In the case of `CC1(C)OC(=O)Nc2ccc(Br)cc21`, the viability decrease (inhibition) is reported as 2.5%.
In the case of `COC(=O)C1=C(C)NC(COC(N)=O)=C(C(=O)OC(C)C)C1c1cccc(Cl)c1Cl` (centres undefined), the viability decrease (inhibition) is reported as 68.5% (active).
In the case of `CCO[C@@H]1O[C@H](C(COCc2ccccc2)OCc2ccccc2)[C@H](OCc2ccccc2)[C@H]1O` (some centres undefined), the viability decrease (inhibition) is reported as 44.6% (active).
Molecule `Oc1cn2c(n1)Nc1ccc(Cl)c(Cl)c1C2` has a viability decrease (inhibition) of -16.9%.
In the case of `NC(=Nc1ccccc1)Nc1ccccc1`, the viability decrease (inhibition) is reported as 75.2% (active).
`CCOC(=O)OCC/C(SC(=O)OCC)=C(\C)N(C=O)Cc1cnc(C)nc1N` showed a viability decrease (inhibition) of -10.1%.
In the case of `CC(C)C(=O)Nc1cccc(C(F)(F)F)c1`, the viability decrease (inhibition) is reported as -1%.
Work on `C/C(=C(\CCO)SS/C(CCO)=C(\C)N(C=O)Cc1cnc(C)nc1N)N(C=O)Cc1cnc(C)nc1N` yielded a viability decrease (inhibition) of 7.4%.
`COc1cc(C(=S)N2CCOCC2)cc(OC)c1OC` showed a viability decrease (inhibition) of 1.7%.
With `CC(C)(C)c1cc(C=O)cc(C(C)(C)C)c1O` the viability decrease (inhibition) was -10%.
`O=c1[nH]c(=O)n([C@H]2O[C@H](CO)[C@@H](O)[C@@H]2O)cc1/C=C\Br` gave a viability decrease (inhibition) of 2.6%.
In the case of `Cc1c(F)cc2c(=O)c(C(=O)O)cn3c2c1CCC3C` (centres undefined), the viability decrease (inhibition) is reported as -3%.
With `CC(=O)Oc1ccc(C2(c3ccc(OC(C)=O)cc3)Oc3ccccc3NC2=O)cc1` the viability decrease (inhibition) was 52.2% (active).
In the case of `COc1ccnc2c1CCCCC2S(=O)c1nc2ccccc2[nH]1` (centres undefined), the viability decrease (inhibition) is reported as 11.3%.
`CCN(CC)C(=O)C1CN2CCc3cc(OC)c(OC)cc3C2CC1OC(C)=O` (centres undefined) showed a viability decrease (inhibition) of -4.5%.
In the case of `CCOC(=O)Cn1cccc1-c1nc(-c2ccc(OC)cc2)c(-c2ccc(OC)cc2)s1`, the viability decrease (inhibition) is reported as 77.5% (active).
In the case of `N#C/C(=C1/SC[C@@H](c2ccc(Cl)cc2Cl)S1)n1ccnc1`, the viability decrease (inhibition) is reported as 84.3% (active).
Work on `NC(=O)COCCN1CCN(C(c2ccccc2)c2ccc(Cl)cc2)CC1` (centres undefined) yielded a viability decrease (inhibition) of -5.9%.
In the case of `O=C(CCCN1CCN(c2ccc(F)cc2)CC1)NC1c2ccccc2CSc2ccccc21` (centres undefined), the viability decrease (inhibition) is reported as 14.8%.
`Cc1ccc(C(=O)C(=O)O)cc1C` gave a viability decrease (inhibition) of -5%.
With `CN1[C@@H]2CC[C@H]1CC(NC(=O)n1c(=O)[nH]c3ccccc31)C2` (some centres undefined) the viability decrease (inhibition) was -7.7%.
With `CCOc1cc(OCC)c(C(=O)CCC(=O)O)cc1OCC` the viability decrease (inhibition) was 3.7%.
In the case of `Cc1cc(NS(=O)(=O)c2ccc(N)cc2)nc(C)n1`, the viability decrease (inhibition) is reported as 29.8%.
`c1ccc2c(c1)CCc1ccccc1N2` gave a viability decrease (inhibition) of -6.2%.
Work on `CCOC(=O)C(=O)CCc1ccccc1` yielded a viability decrease (inhibition) of 1%.
`O=C(O)Cc1ccc2c(c1)C(=O)c1ccccc1CO2` gave a viability decrease (inhibition) of -10.1%.
`CN[C@H](CC(C)C)C(=O)N[C@H]1C(=O)N[C@@H](CC(N)=O)C(=O)N[C@H]2C(=O)N[C@H]3C(=O)N[C@H](C(=O)N[C@H](C(=O)O)c4cc(O)cc(O)c4-c4cc3ccc4O)[C@H](O)c3ccc(c(Cl)c3)Oc3cc2cc(c3O[C@@H]2OC(CO)[C@@H](O)[C@H](O)[C@@H]2O[C@H]2C[C@](C)(N)[C@H](O)[C@H](C)O2)Oc2ccc(cc2Cl)[C@H]1O` (some centres undefined) gave a viability decrease (inhibition) of -10%.
With `Oc1cccc(-c2c3nc(c(-c4cccc(O)c4)c4ccc([nH]4)c(-c4cccc(O)c4)c4nc(c(-c5cccc(O)c5)c5ccc2[nH]5)CC4)C=C3)c1` the viability decrease (inhibition) was 95.7% (active).
For `CCC(CN)=C(c1ccccc1)c1ccccc1`, the viability decrease (inhibition) was 55.1% (active).
With `CC(C)=CCC/C(C)=C/CC/C(C)=C/C(=O)OCC(=O)[C@@]1(O)CC[C@H]2[C@@H]3CCC4=CC(=O)C=C[C@]4(C)[C@H]3[C@@H](O)C[C@@]21C` the viability decrease (inhibition) was 88.5% (active).
Work on `NNc1nnc(NN)c2ccccc12` yielded a viability decrease (inhibition) of 6.6%.
`COc1cccc(CCc2ccccc2OCC(CN(C)C)OC(=O)CCC(=O)O)c1` (centres undefined) gave a viability decrease (inhibition) of 21.8%.
`CC(C)(Oc1ccc(Cl)cc1)C(=O)OCCCOC(=O)C(C)(C)Oc1ccc(Cl)cc1` showed a viability decrease (inhibition) of 4%.
With `C/C=C/c1ccc(O)c(OC)c1` the viability decrease (inhibition) was 18.6%.
For `Cc1ccccc1C(=O)Nc1ccc(C(=O)N2CCCC(N(C)C)c3ccccc32)cc1` (centres undefined), the viability decrease (inhibition) was 59% (active).
